Values joined by “and” are separate entries in the source; they are usually repeats but may differ in a detail not shown here. Identical values can stand only once. Out of some 350,000 compounds screened, about 31,000 (8.9%) were called active. Where a call stands in place of a potency, no number is given. About 15% were inconclusive and are not listed. The call rests on the fitted dose curve; in most records, active means well fitted inhibition curve with a large enough effect; inconclusive means small, poorly fitted or top-dose-only effect; inactive means no such curve, though single readings can be large or run the other way. Many of the other results were omitted from the sample, so actives are more common in it than they were. More than one record can exist for a structure, and the calls need not agree.
Potency means the concentration at half of the fitted maximal effect.

The target in the assay is Histone-lysine N-methyltransferase EHMT2 (Homo sapiens) (UniProt Q96KQ7). As to the kind of experiment: qHTS Assay for Inhibitors of Histone Lysine Methyltransferase G9a. Further: nearly all actives have a fitted effect of over 75% in size. As to conditions: G9a H3K9 monomethylation, AlphaScreen, 2 h; series mostly up to 59 µM. The gist of the method: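 Using a bead-based AlphaScreen, monomethylated H3K9 product from 2 h room-temperature reactions (G9a 20 nM, peptide 500 nM, SAM 20 uM) was detected with 0.5 ug/mL rabbit anti-H3K9me1 antibody.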
Histone-lysine N-methyltransferase EHMT2 (Homo sapiens), sequence (Q96KQ7 913-1193 limits assumed): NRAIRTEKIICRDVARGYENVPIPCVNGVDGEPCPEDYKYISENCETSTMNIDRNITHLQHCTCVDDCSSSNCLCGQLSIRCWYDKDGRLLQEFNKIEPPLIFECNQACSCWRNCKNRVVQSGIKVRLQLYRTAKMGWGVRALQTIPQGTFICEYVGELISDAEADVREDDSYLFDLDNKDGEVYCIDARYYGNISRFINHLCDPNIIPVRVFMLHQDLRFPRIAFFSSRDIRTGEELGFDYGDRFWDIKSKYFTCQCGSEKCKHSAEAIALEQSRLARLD
(In general: qHTS replaces the single test concentration by a dilution series.)
For `COc1ccc(C(=O)CSc2nnc(COc3ccccc3)n2Cc2ccco2)cc1`, the Potency was 50.1 µM (active).
In the case of `CCOc1ccccc1N1CCN(C(=S)Nc2ccc(S(N)(=O)=O)cc2)CC1`, the Potency entry is “inactive”.
In the case of `COc1ccc(-c2nonc2NC(=O)c2oc3ccc(F)cc3c2C)cc1OC`, the Potency entry is “inactive”.
Still for that read-out and setting: the same measure for `Cc1ccc2nc(SCC(=O)NC3CCCC3)[nH]c2c1`: “inactive”; for `COc1ccc(CCNCc2c(C(=O)O)c(C)n(Cc3cccc(C)c3)c2C)cc1OC`: “inactive”; for `O=C(Cc1cc(=O)[nH][nH]1)N/N=C/c1ccccc1[N+](=O)[O-]`: “inactive”.
Still for that read-out and setting: the result for `N#CC1=C(N)Oc2c(sc3ccccc23)C1c1ccco1` (stereo not drawn) reads 39.8 µM (active); that for `Cn1c(=O)[nH]c(=O)c2c1nc(N1CCCCCC1)n2CC(=O)c1ccccc1`, “inactive”; that for `CCn1cc(C(=O)N2CC(C)CC(C)C2)c(=O)c2cc(S(=O)(=O)N3CCCC3)ccc21` (stereo not drawn), “inactive”.
Still for that read-out and setting: the same measure for `CC1CCCCC1NC(=O)c1cn(C)c2ccc(S(=O)(=O)N3CCOCC3)cc2c1=O` (stereo not drawn): “inactive”; for `CCN(CC)CCN(C(=O)c1cc(Cl)sc1Cl)c1nc2cc3c(cc2s1)OCO3`: 50.1 µM (active).
In the case of `CCOCCCNC(=O)c1ccc2nc(CCc3ccccc3)oc2c1`, the Potency entry is “inactive”.
Regarding `CN(C)CCCN(C(=O)COc1ccccc1)c1nc2c(Cl)cccc2s1`, the Potency was 31.6 µM (active).
Still for that read-out and setting: the result for `COc1cccc(C(=O)OCc2cc(=O)oc3c(C)c(C)ccc23)c1OC` reads “inactive”; that for `CCN(CC)CCN1C(=O)C2C(C(=O)Nc3ccc(Br)cc3)C3C=CC2(O3)C1C(=O)NC1CCCCC1` (stereo not drawn), 50.1 µM (active).
In the case of `O=c1c([N+](=O)[O-])cc(C(F)(F)F)cn1Cc1cccc(Cl)c1`, the Potency result was “inactive”.
On the same count and under the same terms, the result for `O=c1[nH]nc(CSCc2ccccc2Cl)[nH]1` reads “inactive”.
Consider `CCN(CC)S(=O)(=O)c1ccc(-c2cn3ccc(C)cc3n2)cc1`, for which the activity, negative = inhibition is 4.83% [at 0.501 µM] (inactive).
Still for that read-out and setting: the result for `CCOc1ccc(NS(=O)(=O)c2ccc(Cl)c(C(=O)N(C)Cc3cccnc3)c2)cc1` reads 9.93% [at 12.7 µM] (inactive).
Regarding `O=C(c1ccccc1F)N1CCN(S(=O)(=O)c2ccc(Br)cc2)CC1`, the Potency entry was “inactive”.
The same measure, in the same setting: the result for `CC(C)CN(C(=O)Cn1c(=O)cnc2ccccc21)C1CCS(=O)(=O)C1` (stereo not drawn) reads “inactive”.
`Cc1ccc(CN(CC(=O)NCC2CCCO2)S(=O)(=O)c2ccc(C)cc2)cc1` (stereo not drawn): the activity, negative = inhibition is 2.68% [at 102 µM] (inactive).
Turning to `COc1cccc(N2CC(NS(=O)(=O)c3cccs3)CC2=O)c1` (stereo not drawn), the Potency entry is “inactive”.
On to `COc1ccc(C)cc1-n1nnnc1SCc1nc2ccccc2c(=O)[nH]1`, for which the activity, negative = inhibition was -44% [at 102 µM] (inactive).
Consider `Cc1ccnc(NC(=O)CNC(=O)c2ccccc2)c1`, for which the Potency result is “inactive”.
The same measure, in the same setting: the result for `S=c1[nH]c(-c2cccs2)cn1-c1ccccc1` reads 2.51 µM (active); that for `O=C(O)/C=C/c1cn(-c2ccccc2)nc1-c1cccs1`, “inactive”.
Same read-out and setting: the result for `COc1ccc(-n2cnc3cc(C(=O)NC4CCCC4)ccc32)cc1` reads “inactive”; that for `Cc1nc2ccccn2c(=O)c1NC(=O)c1c(F)cccc1F`, “inactive”.
As to `COc1ccc(OC)c(CNC(=O)Cn2nc(C)c3c(C)n(-c4ccc(C)cc4)nc3c2=O)c1`, the Potency entry was “inactive”.
Still for that read-out and setting: the result for `O=C(NCC#CCSc1nnc(-c2cccc3ccccc23)o1)c1cccs1` reads 3.16 µM (active).
Same read-out and setting: the result for `N#CCCN1CCN(S(=O)(=O)c2ccc(S(=O)(=O)N3CCCC3)cc2)CC1` reads “inactive”; that for `N#Cc1ccc(C(c2nnnn2CCc2ccccc2)N2CCCCCC2)cc1` (stereo not drawn), “inactive”.
Take `COc1ccccc1-c1cc(C(=O)N2CCCCC2)no1`: the Potency result is “inactive”.
Same read-out and setting: the same measure for `COc1ccccc1C(=O)NNC(=O)CCN1C(=O)/C(=C\c2ccccc2)SC1=S`: “inactive”.
The same measure, in the same setting: the same measure for `O=C(NCc1ccccn1)c1c(O)c2c([nH]c1=O)CCCC2`: “inactive”; for `O=C(CSc1nnc(-c2ccncc2)n1-c1ccccc1)Nc1ccc(Cl)c(Cl)c1`: “inactive”; for `CCc1cccc2c(C=C(C#N)C#N)cn(CC(=O)N3CCCCC3)c12`: 44.7 µM (active).
Still for that read-out and setting: the same measure for `COC(=O)C1=C(C(=O)OC)[C@@H]2N(C)c3ccccc3[C@@]23C[C@@H](C(=O)OC)N(C(C)=O)C3=N1`: “inactive”.
As to `COc1ccc(C2(C)NC(=O)N(CC(=O)c3ccc4c(c3)OCO4)C2=O)cc1` (stereo not drawn), the activity, negative = inhibition is 100% [at 102 µM] (inactive).
As for `O=C(Cc1ccc(S(=O)(=O)N2CCOCC2)s1)N1CCN(c2ccc(C(F)(F)F)cc2[N+](=O)[O-])CC1`, the activity, negative = inhibition was 5.52% [at 0.501 µM] (inactive).
`COc1ccc(CC(=O)NCCc2sc3nc(-c4ccc(OC)cc4)nn3c2C)cc1`: the Potency result is “inactive”.
Still for that read-out and setting: the same measure for `CCCS(=O)(=O)N1CCC(n2c(C(F)(F)F)nc3cccnc32)CC1`: “inactive”.
Turning to `Cc1ccc(S(=O)(=O)c2nc(-c3ccco3)oc2SCC(=O)Nc2ccc(F)cc2)cc1`, the Potency result is “inactive”.
The same measure, in the same setting: the same measure for `Fc1ccc(-c2nc(Nc3cccc(Cl)c3)nc3c2COc2ccccc2-3)cc1`: “inactive”.
On the same count and under the same terms, the result for `S=C(NNC(=S)NC1CC2C=CC1C2)NC1CC2C=CC1C2` (stereo not drawn) reads 2 µM (active); that for `O=C(CSCC(=O)Nc1cccc([N+](=O)[O-])c1)Nc1ccccc1`, “inactive”.
Same read-out and setting: the same measure for `CN(C)S(=O)(=O)c1ccc(C(=O)N(Cc2cccnc2)c2nc3c(F)cc(F)cc3s2)cc1`: “inactive”; for `Cc1nccn1CC(=O)N/N=C/c1ccc(O)c(O)c1`: 7.08 µM (active); for `COc1ccc(NC(=O)CSc2nccn2C2CCCC2)cc1OC`: “inactive”.
As to `COC(=O)c1cc(C)sc1NC(=O)CC1Nc2ccccc2NC1=O` (stereo not drawn), the Potency was 50.1 µM (active).
`Cc1ccc(N(C)C(=O)C2CCN(S(=O)(=O)c3ccc4c(c3)CCCN4C(=O)C3CCC3)CC2)cc1`: the Potency entry was “inactive”.
Turning to `CCOC(=O)c1sc2nc(SC)nc(-c3ccccc3)c2c1N`, the activity, negative = inhibition was 22.6% [at 12.7 µM] (inactive).
Turning to `O=C(/C=C/c1ccccc1[N+](=O)[O-])NCC1CCCO1` (stereo not drawn), the Potency entry is “inactive”.
On the same count and under the same terms, the same measure for `Cc1c(NC(=O)C(C)(C)C)cccc1-c1nc2ccccc2s1`: “inactive”; for `COc1ccc(C(=O)N(Cc2ccc(N(C)C)cc2)C2CCS(=O)(=O)C2)cc1` (stereo not drawn): “inactive”.
For `COCc1cc(=O)oc2cc(NS(=O)(=O)c3ccc(C)cc3)ccc12`, the Potency result was “inactive”.
Consider `CC(=O)NCC(=O)NC1CCCc2c1cnn2-c1ccccc1F` (stereo not drawn), for which the activity, negative = inhibition is 11.3% [at 0.501 µM] (inactive).
Turning to `COc1cc(NC(=O)Nc2ccc(C)cc2)cc([N+](=O)[O-])c1`, the activity, negative = inhibition was 9.42% [at 2.33 µM] (inactive).
For `O=C(COc1ccc(Cl)cc1)N(Cc1ccco1)Cc1ccco1`, the Potency result is “inactive”.
With `O=c1[nH][nH]c(=O)c2cc(N3CCCC3)ccc12`, the activity, negative = inhibition was -1.28% [at 102 µM] (inactive).
`CN1CN(C)c2ccc([N+](=O)[O-])c3cccc1c23`: the Potency is 50.1 µM (active).
Regarding `O=C(c1ccc(Cl)c(S(=O)(=O)N2CCCCC2)c1)N1CCCCCC1`, the Potency entry was “inactive”.
As for `CC(Oc1ccc(Br)cc1)C(=O)NC1CCCCCC1` (stereo not drawn), the activity, negative = inhibition was 35.3% [at 12.7 µM] (inactive).
On to `CCOC(=O)N1CCN(CCC(=O)Nc2cc(OC)ccc2OC)CC1`, for which the Potency result is “inactive”.
As for `COc1ccccc1N1CCN(Cc2ccc(OC)c3ccccc23)CC1`, the Potency was 8.91 µM (active).
Same read-out and setting: the result for `O=C(/C=C/c1ccccc1[N+](=O)[O-])OC1CCCCC1=O` (stereo not drawn) reads “inactive”; that for `CS(=O)(=O)c1ccc(-c2nnc(NC(=O)c3ccc4c(c3)OCCO4)o2)cc1`, “inactive”.
The same measure, in the same setting: the same measure for `COC(=O)C1=C(C)N(C(C)c2ccccc2)C(=O)/C1=C\c1ccco1` (stereo not drawn): 35.5 µM (active).
For the molecule `CCC(=O)c1ccc(OCC(O)CN2CC(C)OC(C)C2)cc1` (stereo not drawn), the Potency was 14.1 µM (active).
Still for that read-out and setting: the result for `COc1cccc(CNC(=O)Cn2ncn3c(cc4ccccc43)c2=O)c1` reads “inactive”.
On the same count and under the same terms, the same measure for `N#C/C(=C\C1=C(N2CCOCC2)C(=C\c2ccccc2)/CC1)C(=O)Nc1ccccc1F`: 7.08 µM (active).
Still for that read-out and setting: the same measure for `COc1ccccc1N1CCN(C2C(=O)c3ccccc3N2C(C)=O)CC1` (stereo not drawn): “inactive”; for `COc1ccccc1CC(=O)Nc1ccc([N+](=O)[O-])cc1OC`: “inactive”.
`Cc1ccc(NC(=O)c2cccc(N(C)C)c2)cc1NC(=O)c1ccc(O)cc1`: the Potency entry is “inactive and 14.1 µM (active)”.
Regarding `O=C(O)c1ccc(/C=N/NC(=O)c2ccc(Br)cc2)cc1`, the Potency entry was “inactive”.
On to `CCCS(=O)(=O)Nc1c(C(=O)O)[nH]c2ccccc12`, for which the Potency is 39.8 µM (active).
On the same count and under the same terms, the result for `CCOC(=O)C1CCN(c2ncnc3c2c(-c2ccccc2)cn3-c2cccc(C)c2)CC1` reads “inactive”.
For the molecule `O=C(Oc1ccc([N+](=O)[O-])cc1)c1ccc2ccccc2n1`, the Potency is 12.6 µM (active).
Consider `C=CCOc1cccc(CNn2cn[nH]c2=S)c1`, for which the activity, negative = inhibition was 24.4% [at 0.0925 µM] (inactive).
Turning to `CCN1CCN(c2ccc([N+](=O)[O-])cc2C(=O)c2ccc(Cl)cc2)CC1`, the activity, negative = inhibition is 36.3% [at 0.501 µM] (inactive).
For `CCOc1ccc(C2CC(=O)c3c([nH]c(C(=O)OCc4ccccc4)c3C)C2)cc1` (stereo not drawn), the Potency entry was “inactive”.
Take `Cc1ccc(/C=N/NC(=S)NC2CCCCC2)o1`: the Potency is 50.1 µM (active).
As to `N#Cc1ccc(C2N=C(c3ccccc3)NO2)cc1` (stereo not drawn), the activity, negative = inhibition is 13.3% [at 102 µM] (inactive).
As to `COC(=O)c1ccc(COC(=O)C2CCN(S(=O)(=O)c3c(Cl)cccc3Cl)CC2)o1`, the Potency is 35.5 µM (active).
Regarding `CSCCC(NS(=O)(=O)c1ccccc1F)C(=O)N1CC=C(c2ccccc2)CC1` (stereo not drawn), the Potency result is “inactive”.
Still for that read-out and setting: the same measure for `O=C(CSCc1cnn(-c2ccccc2)c1-n1cccc1)NCc1ccccc1Br`: “inactive”.
Regarding `O=C1N(Cc2ccccc2)c2ccc(Cl)cc2C1(O)c1c[nH]c2ccccc12` (stereo not drawn), the Potency result was “inactive”.
The same measure, in the same setting: the result for `CCCOc1cccc(C(=O)Nc2cccc(NC(=O)c3ccc(C(C)(C)C)cc3)c2)c1` reads “inactive”; that for `CCCN1CCN(C(=O)CCCNC(=O)c2ccc(Cl)cc2)CC1`, “inactive”.
Same read-out and setting: the result for `Cc1[nH]c2ccc(C(=O)N3CCN(C)CC3)cc2c1C` reads “inactive”; that for `O=C(O)c1ccccc1-c1ccccc1C(=O)Nc1ccccc1Br`, “inactive”.
Turning to `O=C(Nc1cccc(C(F)(F)F)c1)c1cc(Br)cc(Br)c1O`, the activity, negative = inhibition is -37% [at 12.7 µM] (inactive).

These data come from PubChem BioAssay AID504332 (National Center for Advancing Translational Sciences (NCATS), 2011).
